Compounds without any hit were thinned out: in the full panel of roughly 79,000, 15% have a hit. Unmarked numbers belong to inactive results. The source made the active and inactive calls. No stated cut-off is given here; in the data, active means growth inhibition above about 70%; inactive means the rest.

The first test is described as follows: NCI Yeast Anticancer Drug Screen. Data for the sgs1 mgt1 strain (AID 161).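 Further: 0% = growth of cultures given vehicle only.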 The note with it: S. cerevisiae sgs1 mgt1 strain, at 50.0 µM (retest, dose inferred, filed as 5.0), hits give high values. In short, it runs like this:
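Percent growth inhibition was derived by comparing compound-exposed mutant yeast with vehicle-exposed cultures. The strain carries alterations in DNA damage repair.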
As for `CCC(c1ccccc1)N1C(=O)c2ccccc2S1(=O)=O` (stereo not given), the growth inhibition was -2%.
Regarding `Cc1ccc2cc3ccccc3c(-c3ccccc3)c2c1`, the growth inhibition was -61%.
With `CC(=O)Oc1ccc(C)cc1C(C)(C)C`, the growth inhibition is -2%.
As to `CCCCCCCCCCC[N+](C)(C)CCCCCC[N+](C)(C)CCCCCCCCCCC`, the growth inhibition is 99% (active).
As for `CCN(CC)CCCNc1nc(NCCCN(CC)CC)c2nc(-c3ccccc3)c(-c3ccccc3)nc2n1`, the growth inhibition is 94% (active).
As for `O=[N+]([O-])c1cnc(Sc2cncc[n+]2[O-])s1`, the growth inhibition was 100% (active).
Same read-out and setting: under `O=c1[nH]c(=O)c2cc([N+](=O)[O-])cc([N+](=O)[O-])c2[nH]1` stands 78% (active); under `O=C(NC(=O)C(F)(F)F)Nc1ccc(Cl)cc1`, 1%; under `O=[N+]([O-])c1ccc(S)c(Cl)c1`, 95% (active).
`CS(=O)(=O)n1c(C(O)c2ccccc2)nc2ccccc21` (stereo not given): the growth inhibition was 8%.
Consider `O=C(NCc1ccccc1)C1C(=O)N(Cc2ccccc2)C(=O)/C1=N/O` (stereo not given), for which the growth inhibition is -22%.
For `C[n+]1c(/C=C/c2ccccc2Cl)sc2ccccc21`, the growth inhibition is 88% (active).
As for `CC(=O)c1ccc(Cl)c(N=Cc2cc(Br)ccc2O)c1`, the growth inhibition was 95% (active).
On the same count and under the same terms, under `O=C(c1ccc(Cl)cc1)c1ccc([N+](=O)[O-])cc1` stands -14%; under `Nc1ccc2c(c1)[nH]c(=O)c1cc(Cl)c(Cl)cc12`, 70% (active).
As to `COc1ccc(C2CC(c3c(O)ccc4ccccc34)=NN2)cc1OC` (stereo not given), the growth inhibition is 97% (active).
In the case of `CC[N+]1(C)CCC(O)(c2ccc(Cl)c(Cl)c2)C(C(=O)c2ccc(Cl)c(Cl)c2)C1` (stereo not given), the growth inhibition was 99% (active).
On to `Nc1nc(Cl)cc(NCC2(CO)CC(CCCc3ccccc3)C2)n1` (stereo not given), for which the growth inhibition was 12%.
On the same count and under the same terms, under `Nc1nc(-c2cc3cc(Cl)ccc3o2)cs1` stands 75% (active).
With `O=C(N(c1ccc(Cl)cc1)c1ccc(Cl)cc1)C(Cl)(Cl)Cl`, the growth inhibition is 69%.
Take `NC(CSSCC(N)C(=O)Nc1ccc2ccccc2c1)C(=O)Nc1ccc2ccccc2c1` (stereo not given): the growth inhibition is 100% (active).
Take `O=C/C=C/c1cc([N+](=O)[O-])ccc1Cl`: the growth inhibition is 83% (active).
Regarding `COc1cc(C(c2cc3c(cc2OC(C)=O)OCO3)C(C(C)=O)C(C)=O)cc(OC)c1OC(C)=O` (stereo not given), the growth inhibition is 0%.
On the same count and under the same terms, under `CCCCc1ccc(Nc2nc(N)c3[nH]cnc3n2)cc1` stands 31%.
Turning to `O=C(O)/C=C/C(=O)Nc1cccc2ccccc12`, the growth inhibition was 100% (active).
For the compound `Cc1cc(O)c(C(=O)/C=C/c2ccnc3ccccc23)c(=O)o1`, the growth inhibition is 20%.
Consider `ONC1=Nc2ccccc2OCc2cc(Br)c(Br)cc2COc2ccccc2N=C1NO`, for which the growth inhibition is 89% (active).
`NNC(=O)c1ccc(N)cc1O`: the growth inhibition was -3%.
Same read-out and setting: the figure for `O=C(N/C(=C\c1ccc2c(c1)OCO2)c1nc2ccccc2s1)c1ccccc1` is 98% (active); for `CC1=NN(C(=O)c2ccncc2)C(=O)C1N=Nc1ccc(C)c([N+](=O)[O-])c1` (stereo not given) it is 94% (active); for `COc1ccc2nc3cc(Cl)ccc3c(Nc3nccs3)c2c1` it is 90% (active).
On to `S=C(S)NCCN1CCNCC1`, for which the growth inhibition was -16%.
As to `ClCc1nc2ccccc2c2ccccc12`, the growth inhibition is 21%.
As for `ClC1=C(Cl)C(Cl)(C(Cl)(Cl)Cl)C(Cl)=C1Cl`, the growth inhibition was 98% (active).
On to `FC(F)(F)COP1(OCC(F)(F)F)=NP(OCC(F)(F)F)(OCC(F)(F)F)=NP(c2ccccc2)(c2ccccc2)=N1`, for which the growth inhibition was -1%.
As for `CC(C)c1c(P(=O)(c2ccccc2)c2ccccc2)n(C)c2ccccc12`, the growth inhibition is 89% (active).
Consider `CN(CCC1CCCCC1)CCC1CCCCC1`, for which the growth inhibition is 97% (active).
With `Cc1nc(Cl)nc(N)c1[N+](=O)[O-]`, the growth inhibition is 30%.
As for `Nc1ccc2[nH]c3ccccc3c2c1`, the growth inhibition was 0%.
Turning to `COc1ccc(NC(=O)CSC(N)=O)cc1`, the growth inhibition is 18%.

The test is the same for the next values; noted with them: S. cerevisiae sgs1 mgt1 strain, at 50.0 µM, hits give high values.
`CCC(c1ccccc1)N1C(=O)c2ccccc2S1(=O)=O` (stereo not given): the growth inhibition is 25.3%.
The same measure, in the same setting: under `Cc1ccc2cc3ccccc3c(-c3ccccc3)c2c1` stands -9.35%; under `CC(=O)Oc1ccc(C)cc1C(C)(C)C`, 59.1%; under `CCCCCCCCCCC[N+](C)(C)CCCCCC[N+](C)(C)CCCCCCCCCCC`, 90.9% (active).
As for `CCN(CC)CCCNc1nc(NCCCN(CC)CC)c2nc(-c3ccccc3)c(-c3ccccc3)nc2n1`, the growth inhibition is 63.8%.
Consider `O=[N+]([O-])c1cnc(Sc2cncc[n+]2[O-])s1`, for which the growth inhibition is 99.3% (active).
In the case of `O=c1[nH]c(=O)c2cc([N+](=O)[O-])cc([N+](=O)[O-])c2[nH]1`, the growth inhibition is 54.9%.
On to `O=C(NC(=O)C(F)(F)F)Nc1ccc(Cl)cc1`, for which the growth inhibition is 9.75%.
Consider `O=[N+]([O-])c1ccc(S)c(Cl)c1`, for which the growth inhibition was 90.3% (active).
For the compound `CS(=O)(=O)n1c(C(O)c2ccccc2)nc2ccccc21` (stereo not given), the growth inhibition was 3.1%.
Consider `O=C(NCc1ccccc1)C1C(=O)N(Cc2ccccc2)C(=O)/C1=N/O` (stereo not given), for which the growth inhibition was 35.2%.
In the case of `C[n+]1c(/C=C/c2ccccc2Cl)sc2ccccc21`, the growth inhibition was 98.2% (active).
With `CC(=O)c1ccc(Cl)c(N=Cc2cc(Br)ccc2O)c1`, the growth inhibition was 67.4%.
On the same count and under the same terms, the figure for `O=C(c1ccc(Cl)cc1)c1ccc([N+](=O)[O-])cc1` is 4.6%; for `Nc1ccc2c(c1)[nH]c(=O)c1cc(Cl)c(Cl)cc12` it is 78.2% (active); for `COc1ccc(C2CC(c3c(O)ccc4ccccc34)=NN2)cc1OC` (stereo not given) it is 90.4% (active).
On to `CC[N+]1(C)CCC(O)(c2ccc(Cl)c(Cl)c2)C(C(=O)c2ccc(Cl)c(Cl)c2)C1` (stereo not given), for which the growth inhibition is 99% (active).
Take `Nc1nc(Cl)cc(NCC2(CO)CC(CCCc3ccccc3)C2)n1` (stereo not given): the growth inhibition was -26.5%.
Turning to `Nc1nc(-c2cc3cc(Cl)ccc3o2)cs1`, the growth inhibition was 24.4%.
Consider `O=C(N(c1ccc(Cl)cc1)c1ccc(Cl)cc1)C(Cl)(Cl)Cl`, for which the growth inhibition is 4.95%.
Same read-out and setting: the figure for `NC(CSSCC(N)C(=O)Nc1ccc2ccccc2c1)C(=O)Nc1ccc2ccccc2c1` (stereo not given) is 91.7% (active).
For the compound `O=C/C=C/c1cc([N+](=O)[O-])ccc1Cl`, the growth inhibition is 57.4%.
As for `COc1cc(C(c2cc3c(cc2OC(C)=O)OCO3)C(C(C)=O)C(C)=O)cc(OC)c1OC(C)=O` (stereo not given), the growth inhibition was -18.9%.
Regarding `CCCCc1ccc(Nc2nc(N)c3[nH]cnc3n2)cc1`, the growth inhibition is 36.1%.
Still for that read-out and setting: under `O=C(O)/C=C/C(=O)Nc1cccc2ccccc12` stands 55.5%; under `Cc1cc(O)c(C(=O)/C=C/c2ccnc3ccccc23)c(=O)o1`, -2%.
The same measure, in the same setting: the figure for `ONC1=Nc2ccccc2OCc2cc(Br)c(Br)cc2COc2ccccc2N=C1NO` is 91.5% (active); for `NNC(=O)c1ccc(N)cc1O` it is -29.2%; for `O=C(N/C(=C\c1ccc2c(c1)OCO2)c1nc2ccccc2s1)c1ccccc1` it is 98.1% (active).
On to `CC1=NN(C(=O)c2ccncc2)C(=O)C1N=Nc1ccc(C)c([N+](=O)[O-])c1` (stereo not given), for which the growth inhibition was 88.8% (active).
`COc1ccc2nc3cc(Cl)ccc3c(Nc3nccs3)c2c1`: the growth inhibition is 94.4% (active).
As for `S=C(S)NCCN1CCNCC1`, the growth inhibition is -27.9%.
As to `ClCc1nc2ccccc2c2ccccc12`, the growth inhibition is 55.9%.
With `ClC1=C(Cl)C(Cl)(C(Cl)(Cl)Cl)C(Cl)=C1Cl`, the growth inhibition is 99.7% (active).
`FC(F)(F)COP1(OCC(F)(F)F)=NP(OCC(F)(F)F)(OCC(F)(F)F)=NP(c2ccccc2)(c2ccccc2)=N1`: the growth inhibition is 38.1%.
Regarding `CC(C)c1c(P(=O)(c2ccccc2)c2ccccc2)n(C)c2ccccc12`, the growth inhibition is 77.8% (active).
Consider `CN(CCC1CCCCC1)CCC1CCCCC1`, for which the growth inhibition is 97.2% (active).
Turning to `Cc1nc(Cl)nc(N)c1[N+](=O)[O-]`, the growth inhibition is 24.8%.
On the same count and under the same terms, the figure for `Nc1ccc2[nH]c3ccccc3c2c1` is 40.2%; for `COc1ccc(NC(=O)CSC(N)=O)cc1` it is 64.1%.
